From PubChem BioAssay (Tox21)
Records with an inconclusive call do not appear. The source made the active and inactive calls. Calls follow the shape of the dose curve; as a rule, active = well fitted curve in the direction sought with a large enough effect in the repeat runs; inconclusive = weak or mixed curves; inactive = no such curve, though single readings can be large; an effect the other way counts as inactive or inconclusive.

Key:
[1] = A CellTox Green Cytotoxicity Assay to monitor cytotoxicity in HEK293 cells - 40 hour (AID 1224871); also: nearly all actives have a fitted effect of over 45% in size
Outline: (§1)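 Fluorescence intensity, read at 0, 8, 16, 24, 32 and 40 h of compound treatment, reflected dye binding to DNA of dead HEK293 cells; compounds (23 nL, DMSO) were added 5 h after plating cells with reagent.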

[2] = qHTS RealTime-Glo MT Cell Viability Assay in HEK293 cells - 16 hour (AID 1224872); also: top concentration of the series differs between compounds; nearly all actives have a fitted effect of over 50% in size
Outline: (§2)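 Tox21 10K qHTS, HEK293, 600 cells/well, RealTime-Glo reagent co-dispensed with cells; 5 h preincubation, compound by pintool, 37 C, luminescence at 0–40 h.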

[3] = qHTS RealTime-Glo MT Cell Viability Assay in HepG2 cells - 8 hour (AID 1224873); also: nearly all actives have a fitted effect of over 55% in size
Outline: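 Real-time viability: cells seeded at 600 per well together with NanoLuc and cell-permeant prosubstrate, compounds added after 5 h incubation. Luminescence tracked at 0, 8, 16, 24, 32 and 40 h of exposure.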

[4] = qHTS RealTime-Glo MT Cell Viability Assay in HEK293 cells - 40 hour (AID 1224874); details: RealTime-Glo luminescence; max response: stronger effect = lower value; also: nearly all actives have a fitted effect of over 50% in size
Outline: (§3)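 Viable HEK293 cells reduce a cell-permeant prosubstrate; the product diffuses out and is consumed by NanoLuc in the medium to give light. Compounds went in after a 5 h incubation and plates were read over the treatment course.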

[5] = A CellTox Green Cytotoxicity Assay to monitor cytotoxicity in HEK293 cells - 24 hour (AID 1224875); also: series mostly up to about 77 µM; nearly all actives have a fitted effect of over 45% in size
Outline: as §1

[6] = A CellTox Green Cytotoxicity Assay to monitor cytotoxicity in HepG2 cells - 16 hour (AID 1224876); also: nearly all actives have a fitted effect of over 45% in size
Outline: (§4)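 Using 1536-well format, dye-containing HepG2 suspension was seeded, allowed 5 h at 37 C/5% CO2, dosed by pintool with compounds, positive and negative controls, and imaged for fluorescence across 40 h.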

[7] = qHTS RealTime-Glo MT Cell Viability Assay in HepG2 cells - 32 hour (AID 1224877); also: nearly all actives have a fitted effect of over 55% in size
Outline: (§5)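 Cells + NanoLuc/prosubstrate dispensed (600 cells/well) → 5 h at 37 C/5% CO2 → compounds in DMSO transferred → 40 h incubation at 37 C, luminescence read at 0, 8, 16, 24, 32, 40 h.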

[8] = A CellTox Green Cytotoxicity Assay to monitor cytotoxicity in HepG2 cells - 24 hour (AID 1224878); also: nearly all actives have a fitted effect of over 45% in size
Outline: as §4

[9] = A CellTox Green Cytotoxicity Assay to monitor cytotoxicity in HepG2 cells - 40 hour (AID 1224879); also: nearly all actives have a fitted effect of over 40% in size
Outline: as §4

[10] = qHTS RealTime-Glo MT Cell Viability Assay in HEK293 cells - 0 hour (AID 1224880)
Outline: as §3

[11] = A CellTox Green Cytotoxicity Assay to monitor cytotoxicity in HEK293 cells - 32 hour (AID 1224881); also: nearly all actives have a fitted effect of over 40% in size
Outline: as §1

[12] = A CellTox Green Cytotoxicity Assay to monitor cytotoxicity in HepG2 cells - 0 hour (AID 1224882); also: nearly all actives have a fitted effect of over 35% in size
Outline: as §4

[13] = A CellTox Green Cytotoxicity Assay to monitor cytotoxicity in HepG2 cells - 32 hour (AID 1224883); also: nearly all actives have a fitted effect of over 50% in size
Outline: as §4

[14] = A CellTox Green Cytotoxicity Assay to monitor cytotoxicity in HEK293 cells - 8 hour (AID 1224884); also: nearly all actives have a fitted effect of over 35% in size
Outline: as §1

[15] = qHTS RealTime-Glo MT Cell Viability Assay in HepG2 cells - 16 hour (AID 1224885); also: nearly all actives have a fitted effect of over 50% in size
Outline: as §5

[16] = qHTS RealTime-Glo MT Cell Viability Assay in HEK293 cells - 24 hour (AID 1224886)
Outline: as §2

[17] = qHTS RealTime-Glo MT Cell Viability Assay in HEK293 cells - 8 hour (AID 1224887)
Outline: as §3

[18] = A CellTox Green Cytotoxicity Assay to monitor cytotoxicity in HEK293 cells - 16 hour (AID 1224888); also: nearly all actives have a fitted effect of over 35% in size
Outline: as §1

[19] = qHTS RealTime-Glo MT Cell Viability Assay in HepG2 cells - 0 hour (AID 1224889); also: nearly all actives have a fitted effect of over 50% in size
Outline: as §5

[20] = A CellTox Green Cytotoxicity Assay to monitor cytotoxicity in HepG2 cells - 8 hour (AID 1224890); also: nearly all actives have a fitted effect of over 45% in size
Outline: as §4
% is scaled to controls: 0 for no effect and ±100 for the full control effect.

NCCOCCOCCN
inactive: Potency [1] | Potency [2] | outcome [3] | max response [4] -14% | Potency [5] | Potency [6] | Potency [7] | Potency [8] | Potency [9] | Potency [10] | Potency [11] | Potency [12] | Potency [13] | Potency [14] | outcome [15] | Potency [16] | Potency [17] | Potency [18] | Potency [19] | Potency [20]

CCC[Si](OC)(OC)OC
inactive: Potency [1] | Potency [2] | outcome [3] | max response [4] -8.66% | Potency [5] | Potency [6] | Potency [7] | Potency [8] | Potency [9] | Potency [10] | Potency [11] | Potency [12] | Potency [13] | Potency [14] | outcome [15] | Potency [16] | Potency [17] | Potency [18] | Potency [19] | Potency [20]

CC(=O)S[C@H](C(=O)N[C@H]1Cc2ccccc2[C@H]2CCC[C@@H](C(=O)O)N2C1=O)C(C)C
inactive: Potency [1] | Potency [2] | outcome [3] | max response [4] 16.8% | Potency [5] | Potency [6] | Potency [7] | Potency [8] | Potency [9] | Potency [10] | Potency [11] | Potency [12] | Potency [13] | Potency [14] | outcome [15] | Potency [16] | Potency [17] | Potency [18] | Potency [19] | Potency [20]

Nc1nc(Cl)nc2c1ncn2[C@H]1C[C@H](O)[C@@H](CO)O1
inactive: Potency [1] | Potency [2] | outcome [3] | max response [4] -25.7% | Potency [5] | Potency [6] | Potency [7] | Potency [8] | Potency [9] | Potency [10] | Potency [11] | Potency [12] | Potency [13] | Potency [14] | outcome [15] | Potency [16] | Potency [17] | Potency [18] | Potency [19] | Potency [20]

Cc1c(Cl)cccc1Nc1ccccc1C(=O)O
inactive: Potency [1] | Potency [2] | outcome [3] | max response [4] -5.01% | Potency [5] | Potency [6] | Potency [7] | Potency [8] | Potency [9] | Potency [10] | Potency [11] | Potency [12] | Potency [13] | Potency [14] | outcome [15] | Potency [16] | Potency [17] | Potency [18] | Potency [19] | Potency [20]

C1=COCCC1
inactive: Potency [1] | Potency [2] | outcome [3] | max response [4] 1.01% | Potency [5] | Potency [6] | Potency [7] | Potency [8] | Potency [9] | Potency [10] | Potency [11] | Potency [12] | Potency [13] | Potency [14] | outcome [15] | Potency [16] | Potency [17] | Potency [18] | Potency [19] | Potency [20]

CCCC(=O)OCc1ccccc1
inactive: Potency [1] | Potency [2] | outcome [3] | max response [4] 5.95% | Potency [5] | Potency [6] | Potency [7] | Potency [8] | Potency [9] | Potency [10] | Potency [11] | Potency [12] | Potency [13] | Potency [14] | outcome [15] | Potency [16] | Potency [17] | Potency [18] | Potency [19] | Potency [20]

CCCc1ccc(OC)cc1
inactive: Potency [1] | Potency [2] | outcome [3] | max response [4] 11.9% | Potency [5] | Potency [6] | Potency [7] | Potency [8] | Potency [9] | Potency [10] | Potency [11] | Potency [12] | Potency [13] | Potency [14] | outcome [15] | Potency [16] | Potency [17] | Potency [18] | Potency [19] | Potency [20]

O=C(O)CNc1ccccc1
inactive: Potency [1] | Potency [2] | outcome [3] | max response [4] 5.54% | Potency [5] | Potency [6] | Potency [7] | Potency [8] | Potency [9] | Potency [10] | Potency [11] | Potency [12] | Potency [13] | Potency [14] | outcome [15] | Potency [16] | Potency [17] | Potency [18] | Potency [19] | Potency [20]

C=CCCC
inactive: Potency [1] | Potency [2] | outcome [3] | max response [4] 18% | Potency [5] | Potency [6] | Potency [7] | Potency [8] | Potency [9] | Potency [10] | Potency [11] | Potency [12] | Potency [13] | Potency [14] | outcome [15] | Potency [16] | Potency [17] | Potency [18] | Potency [19] | Potency [20]

C(/C=C/C=C/Nc1ccccc1)=Nc1ccccc1
inactive: Potency [1] | Potency [2] | outcome [3] | max response [4] -15.7% | Potency [5] | Potency [6] | Potency [7] | Potency [8] | Potency [9] | Potency [10] | Potency [11] | Potency [12] | Potency [13] | Potency [14] | outcome [15] | Potency [16] | Potency [17] | Potency [18] | Potency [19] | Potency [20]

COc1ccc(/C=C/S(=O)(=O)NC(=O)c2ccc(C)cc2Cl)cc1
inactive: Potency [1] | Potency [2] | outcome [3] | max response [4] -7.95% | Potency [5] | Potency [6] | Potency [7] | Potency [8] | Potency [9] | Potency [10] | Potency [11] | Potency [12] | Potency [13] | Potency [14] | outcome [15] | Potency [16] | Potency [17] | Potency [18] | Potency [19] | Potency [20]

O=C(O)c1ccc(O)c(O)c1
inactive: Potency [1] | Potency [2] | outcome [3] | max response [4] -5.14% | Potency [5] | Potency [6] | Potency [7] | Potency [8] | Potency [9] | Potency [10] | Potency [11] | Potency [12] | Potency [13] | Potency [14] | outcome [15] | Potency [16] | Potency [17] | Potency [18] | Potency [19] | Potency [20]

CC(=O)CC/C=C(\C)CC/C=C(\C)CC/C=C(\C)CCC=C(C)C
inactive: Potency [1] | Potency [2] | outcome [3] | max response [4] 4.5% | Potency [5] | Potency [6] | Potency [7] | Potency [8] | Potency [9] | Potency [10] | Potency [11] | Potency [12] | Potency [13] | Potency [14] | outcome [15] | Potency [16] | Potency [17] | Potency [18] | Potency [19] | Potency [20]
